PubChem BioAssay (NCATS)
Inconclusive results are not listed. Activity calls are given as the source filed them. The call rests on the fitted dose curve; in most records, active means well fitted inhibition curve with a large enough effect; inconclusive means small, poorly fitted or top-dose-only effect; inactive means flat fitted curve, though single readings scatter.

Assays:
Test in all cases: Cytotoxic Profiling of Annotated Libraries Using Quantitative High-Throughput Screening (AID 1296008); further: nearly all actives have a fitted effect of over 60% in size
Settings in all cases: Five cell lines viability, CellTiter-Glo ATP luminescence, 48-72 h; max response: stronger effect = lower value
CRL-7250 = normal cell line; test system: CRL-7250
How it was run: (§1)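 Cells exposed to compounds for 48 or 72 hr at 37 degrees Celsius. Viability read as ATP-coupled luminescence with CellTiter-Glo after 10 min at room temperature.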

HEK293 = test system: HEK293
How it was run: as §1

HaCat = test system: HaCat
How it was run: as §1

KB-3-1 = test system: KB-3-1
How it was run: as §1

NIH3T3 = test system: NIH3T3
How it was run: as §1

Measured: max response
On the % scale 0 is the no-effect control and ±100 the full control effect.

C=CC[C@]12C[C@@H](OC)C(=O)C(OC)=C1O[C@@H](c1cc(OC)c3c(c1)OCO3)[C@@H]2C
inactive: CRL-7250 4.3% | HEK293 -8.3% | HaCat -13.8% | KB-3-1 -1.19% | NIH3T3 -4.29%

C[C@@H]1CCC2C(C)(C)[C@H](O)CC[C@]2(C)[C@@]12Cc1c(O)cc3c(c1O2)CNC3=O (stereo not given in full)
inactive: CRL-7250 -75.1% | HEK293 -94.6% | HaCat -68.6% | KB-3-1 9.73% | NIH3T3 -63%

C[C@@H]1O[C@@H](O[C@@H]2[C@@H](O)[C@H](O[C@H]3[C@H](O[C@H]4CC[C@@]5(C)C(CC[C@]6(C)C5CC=C5[C@@H]7CC(C)(C)CC[C@]7(C(=O)O[C@@H]7O[C@H](CO)[C@@H](O)[C@H](O)[C@H]7O[C@@H]7O[C@@H](C)[C@H](O[C@@H]8O[C@@H](C)[C@H](O)[C@@H](O)[C@H]8O)[C@@H](O)[C@H]7O)CC[C@]56C)[C@@]4(C)CO)O[C@H](C(=O)O)[C@@H](O)[C@@H]3O)O[C@H](CO)[C@H]2O)[C@H](O)[C@H](O)[C@H]1O (stereo not given in full)
inactive: CRL-7250 | HEK293 -2.3% | HaCat 4.58% | KB-3-1 5.11% | NIH3T3 2.85%

CC1(C)CC2=C3C=CC4C5(C)CCC(O)C(C)(C)C5CCC4(C)C3(C)CCC2(C)C(O)C1 (stereo not given)
inactive: CRL-7250 -3.63% | HEK293 -1.33% | HaCat -3.58% | KB-3-1 -4.92% | NIH3T3 -2.26%

C=C1CC[C@@H]2[C@](C)(CO[C@@H]3O[C@H](CO)[C@@H](O)[C@H](O)[C@H]3O)[C@H](O)CC[C@@]2(C)[C@@H]1C/C=C1/C(=O)OC[C@H]1O
inactive: CRL-7250 4.42% | HEK293 -4.02% | HaCat 3.39% | KB-3-1 | NIH3T3 2.12%
